Here are results for 45 compounds from PubChem BioAssay AID1645870 (National Center for Advancing Translational Sciences (NCATS), 2021).

Several values for one entry are separate records, joined by “and”; a condition that tells them apart may be missing. Equal entries are not always repeated. The whole screen tested about 59,000 compounds, of which about 1,500 (2.5%) were called active. Another 10% or so got no clear call; they are omitted. This is one part of a sample in which actives are shown more often than they occur. The call rests on the fitted dose curve; in most records, active means well fitted inhibition curve with a large enough effect; inconclusive means small, poorly fitted or top-dose-only effect; inactive means flat fitted curve, though single readings scatter. Where a structure was tested more than once in an assay, its records may differ in their call.
Potency means the concentration at half of the fitted maximal effect.

Sequence of N-terminal Xaa-Pro-Lys N-methyltransferase 1 (Homo sapiens) (Q9BV86 whole entry, looked up): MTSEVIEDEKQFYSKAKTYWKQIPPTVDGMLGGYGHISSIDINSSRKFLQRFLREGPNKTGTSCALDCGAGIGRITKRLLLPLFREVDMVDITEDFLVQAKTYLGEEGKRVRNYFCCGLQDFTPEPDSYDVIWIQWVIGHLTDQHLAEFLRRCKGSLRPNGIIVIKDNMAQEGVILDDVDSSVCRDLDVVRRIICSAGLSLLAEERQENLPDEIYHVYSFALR

This test concerns the target N-terminal Xaa-Pro-Lys N-methyltransferase 1 (Homo sapiens) (UniProt Q9BV86). The experiment in a line: Primary qHTS for Inhibitors of N-terminal methyltransferase 1 (NTMT1): MTaseGlo Assay. Further: nearly all actives have a fitted effect of over 65% in size.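 On activity change, negative = inhibition: plate controls were DMSO vehicle for no effect and no enzyme for full effect.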 To be noted: NTMT1 MTase-Glo SAH luminescence, purified enzyme; series mostly up to 114 µM; activity change, negative = inhibition: at the top concentration. From the text: Assay Submitter (PI): Rong Huang Ph.D.
Purdue University, West Lafayette, IN 47907
The N-terminal methytransferase 1 is the first methyltransferase that methylates protein alpha-N-amines and plays an important role in regulating cell mitosis, chromatin interactions and DNA repair. It is observed to be over-expressed in various cancer patient tissues like malignant melanoma and colorectal cancer tissues. Knockdown of NTMT1 in cancer cells causes cell mitotic defects and enhances sensitivity to DNA damaging chemotherapeutics. […] These critical cellular processes in which NTMT1 is implicated, coupled with emerging links to cellular dysfunction, strengthen the inference that NTMT1 is a compelling novel anticancer target. Progress have been made in understanding the molecular properties of NTMT1 and the biological consequences of protein alpha-N-terminal methylation, but there are no specific small molecule probes available for NTMT1 to fully characterize its MTase activity. To address this unmet need, a panel of assay is created and established to enable quantitative high-throughput screening (qHTS) for novel, potent, and selective small molecule NTMT1 inhibitors. Two orthogonal qHTS that use different reagents (ThioGlo vs. MTaseGlo) are developed for primary robotic screening against the NCATS chemical library of more than 400,000 small molecules. Identified inhibitors are reacquired, validated, and further characterized.
MTaseGlo Assay is a luminescence screen that measure the activity of methyltransferases based on the reaction product S-adenosyl homocysteine (SAH). The substrate SAM is converted to SAH upon enzyme activation. MTase-Glo reagent and detection solution convert SAH to ATP and measure the light from the luciferase reaction.
Materials: NTMT1 enzyme, substrate SPKRIA, control peptide RCC1-6 is provided by the Huang laboratory.
SEQUENCE No. (e.g., 1, 2, 3, etc.); […] (e.g., Cells, Incubation, Reagent, etc.); VALUE; DESCRIPTION
1; Enzyme; 3 uL; Dispense enzyme mixture (final concentrations of 125 nM NTMT1 and 100 uM SAM) into Greiner 1536-well white / solid bottom assay plate (Greiner Bio One, Monroe, NC).
2; Compounds; 23 nL; Compounds and controls were transferred via a Kalypsys Pin Tool (Wako USA) equipped with a 1536-slotted pin array (Wako Automation, Richmond, VA)
3; Incubation; 15 min; Incubate at room temperature
4; Substrate; 1 uL; Dispense 1 uL of substrate at final concentration of 1 uM. Buffer solution was dispensed in control wells. The assay plate was covered with metal lids.
5; Incubation; 30 min; Incubate at room temperature, protected from lights.
6; Reagent; 1 uL; Dispensed 5x MTase-Glo detection reagent (R) into the assay plate. The plate was covered with metal lids.
7; Incubation; 30 min; Incubate the assay plates at room temperature in the dark to allow for SAH to be converted to ADP.
8; Reagent; 5 uL; Dispense 5 uL of 1x MTase-Glo Detection Solution (R) to allow for ADP to be converted to ATP which was then detected with a luciferase reaction.
9; Centrifuge; 15 sec; Centrifuge the assay plate for 15 seconds at 1000 RPM.
10; Incubation; 30 min; Assay plates were incubation at room temperature in the dark.
11; Detection; Luminescence; Plates were read on ViewLux detector (PerkinElmer). Data were normalized to no-enzyme (0% activity) and no-inhibitor (DMSO; 100%) controls, and the resulting percent inhibition data were fitted to a 4-parameter Hill equation using GraphPad Prism.
For the compound `Cc1cccc(C(=O)Nc2ccc(S(=O)(=O)N3CCCCC3c3cccnc3)cc2)c1` (stereo not given), the “activity change, negative = inhibition” value is -6.08% (inactive).

Take `Oc1ccc(/C=C/c2c(F)cccc2F)c2cccnc12`: the “activity change, negative = inhibition” value was 8.34% [at 57.5 µM] (inactive).

Take `O=C(NCc1nnc(C(=O)Nc2ccc(C(F)(F)F)cc2Cl)o1)c1ccccc1`: the “activity change, negative = inhibition” value was 2.02% (inactive).

Turning to `COc1ccc(C2Nc3ccccc3C(=O)N2Cc2ccc(CNC(=O)CO)cc2)cc1COc1ccc(NC(C)=O)cc1` (stereo not given), the “activity change, negative = inhibition” value was 12% (inactive).

Take `C=CC(=O)Nc1ccc2ncnc(Nc3ccc(OCc4cccc(F)c4)c(Cl)c3)c2c1`: the “activity change, negative = inhibition” value is -22% [at 57.5 µM] (inactive).

Take `CC(C)(C)c1nc(-c2cccc(NS(=O)(=O)c3c(F)cccc3F)c2F)c(-c2ccnc(N)n2)s1`: the Potency result is “inactive and 39.8 µM (active)”.

Turning to `CCN(CC)CCNC(=O)c1cc(S(C)(=O)=O)ccc1OC`, the “activity change, negative = inhibition” value is 10.6% [at 57.5 µM] (inactive).

As to `N#CN1CCC(NC(=O)c2ccc(F)cc2)CC1`, the “activity change, negative = inhibition” value was 10.9% (inactive).

As for `CCNC(=O)C#Cc1ccc2c(C(=Nc3ccc(CN(C)C)cc3)c3ccccc3)c(O)[nH]c2c1`, the Potency was 31.6 µM (active).

Turning to `CCOc1ccc(CCNC(=O)c2cc3sccc3n2CCN2CCOCC2)cc1OCC`, the “activity change, negative = inhibition” value was -2.87% (inactive).

`CCC(C(=O)Nc1cccc(Cl)c1C)n1nc(-c2ccc(C)cc2)ccc1=O` (stereo not given): the Potency is 79.4 µM (active).

On to `COc1ccc(C(=O)N(Cc2ccccc2)Cc2ccc(OC)c(COc3ccc(NC(C)=O)cc3)c2)c(O)c1`, for which the “activity change, negative = inhibition” value is -0.368% (inactive).

`CC(C)(O)c1ccccc1CC[C@H](SCC1(CC(=O)O)CC1)c1cccc(/C=C/c2ccc3ccc(Cl)cc3n2)c1`: the “activity change, negative = inhibition” value was 1.1% (inactive).

With `CC(=O)Oc1ccccc1C(=O)Nc1ncc([N+](=O)[O-])s1`, the Potency is 25.1 µM (active).

Consider `CN1C(=O)[C@@H](NC(=O)c2n[nH]c(Cc3ccccc3)n2)COc2ccccc21`, for which the “activity change, negative = inhibition” value is 19.5% (inactive).

For the compound `COc1cccc(OC2=NS(=O)(=O)c3ccccc32)c1`, the “activity change, negative = inhibition” value is -0.822% (inactive).

In the case of `CCOc1ccccc1C(=O)Nc1ccc(S(=O)(=O)N2CCCCC2c2cccnc2)cc1` (stereo not given), the Potency was 79.4 µM (active).

Consider `O=S1(=O)N=C(Oc2cccc(Br)c2)c2ccccc21`, for which the “activity change, negative = inhibition” value is -6.08% (inactive).

Consider `CC(Cc1cnccn1)Nc1cnc2c(O)ccc(C(=O)O)c2c1` (stereo not given), for which the “activity change, negative = inhibition” value was 28.5% (inactive).

On to `Cc1cc(Nc2cccc(C(F)(F)F)c2)nc2ccc(NC(=O)c3ccc(=O)[nH]c3)cc12`, for which the “activity change, negative = inhibition” value is 0.753% (inactive).

For `C[C@H](NC(=O)c1c(N)nn2cccnc12)c1cc2cccc(C#Cc3cnn(C)c3)c2c(=O)n1-c1ccccc1`, the “activity change, negative = inhibition” value is 8.45% [at 57.5 µM] (inactive).

For the compound `CCOc1cc2[nH]c(=O)n(Cc3ccc(C(=O)NCCN(CC)CC)cc3)c(=O)c2cc1OCC`, the “activity change, negative = inhibition” value was 0.768% (inactive).

Consider `CC(C)C(=O)Nc1nc2c(s1)CC(C(C)(C)C)CC2` (stereo not given), for which the Potency is 79.4 µM (active).

With `O=C1CCCC2=C1C(c1[nH]ncc1Cl)N=C(Nc1nc3ccc(F)cc3o1)N2` (stereo not given), the “activity change, negative = inhibition” value was 2.12% (inactive).

Regarding `CCOc1cccc(-c2cc(-c3n[nH]c(=O)n3CC)c3ccccc3n2)c1`, the “activity change, negative = inhibition” value is -2.86% (inactive).

Turning to `Cc1ccccc1NC(=O)c1c(NC(=O)c2ccccc2F)sc2c1CCC(C)C2` (stereo not given), the “activity change, negative = inhibition” value was 22.5% (inactive).

For `O=C(Nc1ccc(Cl)c(Cl)c1)Nc1nnc(N2CCNCC2)s1`, the Potency was 50.1 µM (active).

For `Cc1c(Cl)cccc1NC(=O)N1CCN(C(=O)c2nsc3ccccc23)CC1`, the “activity change, negative = inhibition” value was 4.51% (inactive).

On to `COc1ccc(NC(=O)CSc2nc3ccccc3[nH]2)cc1`, for which the “activity change, negative = inhibition” value is 3.79% (inactive).

In the case of `CC(C)=CCC[C@](C)(O[C@@H]1O[C@H](CO[C@@H]2O[C@H](CO)[C@@H](O)[C@H](O)[C@H]2O)[C@@H](O)[C@H](O)[C@H]1O)[C@H]1CC[C@]2(C)[C@@H]1[C@H](O)C[C@@H]1[C@@]3(C)CC[C@H](O[C@@H]4O[C@H](CO)[C@@H](O)[C@H](O)[C@H]4O[C@@H]4O[C@H](CO)[C@@H](O)[C@H](O)[C@H]4O)C(C)(C)[C@@H]3CC[C@]12C`, the “activity change, negative = inhibition” value is -4.41% [at 57.5 µM] (inactive).

`Cc1cc(Oc2ccc3nc(COc4ccc(CC5SC(=O)NC5=O)cc4)n(C)c3c2)cc(C)c1N` (stereo not given): the “activity change, negative = inhibition” value was -20.2% (inactive).

As for `CS(=O)(=O)c1ccc(C(=O)OCC(=O)N2CCC(c3ccccc3)CC2)cc1[N+](=O)[O-]`, the “activity change, negative = inhibition” value is 12.1% (inactive).

For the compound `COc1cc2c(cc1OC)CN(CCc1ccc(-n3nnc(-c4cc(OC)c(OC)cc4NC(=O)c4cc(=O)c5ccccc5o4)n3)cc1)CC2`, the “activity change, negative = inhibition” value was -7.78% [at 1.07 µM] (inactive).

Turning to `N#Cc1ccccc1CNc1nc2ncc(Br)cc2[nH]1`, the “activity change, negative = inhibition” value was 11.6% (inactive).

Take `CCOc1cc(C(C)(C)C)ccc1C1=N[C@@](C)(c2ccc(Cl)cc2)[C@@](C)(c2ccc(Cl)cc2)N1C(=O)N1CCN(CC(=O)N2CCOCC2)CC1`: the “activity change, negative = inhibition” value was 23.9% [at 57.5 µM] (inactive).

Consider `COc1ccc(C2=Nn3c(nnc3-c3ccccc3F)SC2)cc1OC`, for which the “activity change, negative = inhibition” value was 8.76% (inactive).

`CCCn1c(C)nc2c(NCCCCN(CC)CC)nc(C)nc21`: the “activity change, negative = inhibition” value was 0.827% (inactive).

Turning to `Cc1cc(C(=O)Nc2cccc(C(F)(F)F)c2)c2c(C)nn(-c3cccc(F)c3)c2n1`, the “activity change, negative = inhibition” value was -2.97% (inactive).

For `Cc1ccc(Cn2ncc3c4sc(C)cc4n(C)c3c2=O)c(C)c1`, the “activity change, negative = inhibition” value is 11.8% [at 57.5 µM] (inactive).

As to `COc1cccc(C(=O)NC2CCN(C#N)CC2)c1`, the “activity change, negative = inhibition” value is 12.7% (inactive).

For the compound `COC(=O)c1ccccc1NC(=O)c1ccc(C#N)cc1`, the “activity change, negative = inhibition” value is -1.32% (inactive).

`COC(=O)c1ccc(NC(=O)CSc2n[nH]c(-c3ccccc3)n2)cc1`: the “activity change, negative = inhibition” value is 7.74% (inactive).

For the compound `COc1ccc(C2Nc3ccccc3C(=O)N2Cc2cccs2)cc1COc1c(C)cccc1C` (stereo not given), the “activity change, negative = inhibition” value is 9.71% (inactive).

As for `O=S(=O)(NC1CCN(S(=O)(=O)c2ccc3c(c2)OCCO3)CC1)c1c(F)cccc1F`, the “activity change, negative = inhibition” value was 0.994% (inactive).

`CN(C)CC(=O)NC1CCCc2c1cnn2-c1ccc(F)cc1F` (stereo not given): the “activity change, negative = inhibition” value is 16.2% (inactive).
